Assay results published in PubChem BioAssay AID1159580 (chemical genetic matrix, 2015).
In all, about 5,500 compounds went through this assay and about 2,000 (36%) were called active. Roughly 18% stayed inconclusive and do not appear here. Rule as the data show it: active = normalized growth mostly below about 0.91 (no sharp cut-off); inconclusive = no clear call, values can overlap the other calls; inactive = mostly above about 0.92. The list shows a part of the results.

Experiment: chemical genetic growth profiling, strain panel (AID 1159580);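 also: tested at 20 µM; growth read once vehicle control cultures reached saturation at 30 °C; 1 = growth at the plate median or of vehicle wells; lower values mean less growth of the strain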
Conditions: growth OD
[1] = S. cerevisiae deletion strains, locus YDL101C, strain DUN1, stronger effect = lower value
[2] = S. cerevisiae deletion strains, locus YHR030C, strain SLT2, stronger effect = lower value
[3] = S. cerevisiae deletion strains, locus YAL013W, strain DEP1, stronger effect = lower value
[4] = S. cerevisiae deletion strains, locus YBR229C, strain ROT2, stronger effect = lower value
[5] = S. cerevisiae deletion strains, locus YDR150W, strain NUM1, stronger effect = lower value
[6] = S. cerevisiae deletion strains, locus YEL061C, strain CIN8, stronger effect = lower value
[7] = S. cerevisiae deletion strains, locus YGR078C, strain PAC10, stronger effect = lower value
[8] = S. cerevisiae deletion strains, locus YHR087W, strain rtc3, stronger effect = lower value
[9] = S. cerevisiae deletion strains, locus YJR043C, strain POL32, stronger effect = lower value
[10] = S. cerevisiae deletion strains, locus YJR075W, strain HOC1, stronger effect = lower value
[11] = S. cerevisiae deletion strains, locus YLR039C, strain RIC1, stronger effect = lower value
[12] = S. cerevisiae deletion strains, locus YLR058C, strain SHM2 (second series), stronger effect = lower value
[13] = S. cerevisiae deletion strains, locus YLR085C, strain ARP6, stronger effect = lower value
[14] = S. cerevisiae deletion strains, locus YLR262C, strain YPT6, stronger effect = lower value
[15] = S. cerevisiae deletion strains, locus YML094W, strain GIM5, stronger effect = lower value
[16] = S. cerevisiae deletion strains, locus YMR219W, strain ESC1, stronger effect = lower value
[17] = S. cerevisiae deletion strains, locus YMR263W, strain SAP30, stronger effect = lower value
[18] = S. cerevisiae deletion strains, locus YNL153C, strain GIM3, stronger effect = lower value
[19] = S. cerevisiae deletion strains, locus YNL298W, strain CLA4 (second series), stronger effect = lower value
[20] = S. cerevisiae deletion strains, locus YNL322C, strain KRE1, stronger effect = lower value
[21] = S. cerevisiae deletion strains, locus YNR030W, strain Alg12, stronger effect = lower value
[22] = S. cerevisiae deletion strains, locus YPL055C, strain LGE1, stronger effect = lower value
[23] = S. cerevisiae deletion strains, locus YPL241C, strain CIN2, stronger effect = lower value
[24] = S. cerevisiae deletion strains, locus YPR135W, strain CTF4, stronger effect = lower value
[25] = S. cerevisiae strains, strain wild type, stronger effect = lower value

Measured: normalized growth

Cn1cncc1S(=O)(=O)/C(C#N)=C/c1ccccc1Sc1ccc(Cl)cc1
inactive: S. cerevisiae deletion strains, locus YAR019C, strain CDC15, stronger effect = lower value 0.987 | S. cerevisiae deletion strains, locus YBL105C, strain PKC1, stronger effect = lower value 0.973 | S. cerevisiae deletion strains, locus YBR135W, strain CKS1, stronger effect = lower value 0.975 | S. cerevisiae deletion strains, locus YBR136W, strain MEC1, stronger effect = lower value 0.972 | S. cerevisiae deletion strains, locus YBR160W, strain CDC28, stronger effect = lower value 0.983 | S. cerevisiae deletion strains, locus YDL017W, strain CDC7, stronger effect = lower value 0.976 | S. cerevisiae deletion strains, locus YDL028C, strain MPS1, stronger effect = lower value 0.979 | [1] 0.976 | S. cerevisiae deletion strains, locus YDL108W, strain KIN28, stronger effect = lower value 0.979 | S. cerevisiae deletion strains, locus YDL132W, strain cdc53, stronger effect = lower value 0.97 | S. cerevisiae deletion strains, locus YDL214C, strain PRR2, stronger effect = lower value 0.771 | S. cerevisiae deletion strains, locus YDR052C, strain DBF4, stronger effect = lower value 0.983 | S. cerevisiae deletion strains, locus YDR054C, strain cdc34, stronger effect = lower value 0.982 | S. cerevisiae deletion strains, locus YDR226W, strain ADK1, stronger effect = lower value 0.962 | S. cerevisiae deletion strains, locus YDR477W, strain SNF1, stronger effect = lower value 0.773 | S. cerevisiae deletion strains, locus YER123W, strain YCK3, stronger effect = lower value 0.729 | S. cerevisiae deletion strains, locus YER133W, strain GLC7, stronger effect = lower value 0.786 | S. cerevisiae deletion strains, locus YFL009W, strain cdc4, stronger effect = lower value 0.971 | S. cerevisiae deletion strains, locus YFL029C, strain CAK1, stronger effect = lower value 0.984 | S. cerevisiae deletion strains, locus YFR003C, strain YPI1, stronger effect = lower value 0.98 | S. cerevisiae deletion strains, locus YFR028C, strain CDC14, stronger effect = lower value 0.969 | S. cerevisiae deletion strains, locus YGR040W, strain KSS1, stronger effect = lower value 0.752 | S. cerevisiae deletion strains, locus YGR052W, strain FMP48, stronger effect = lower value 0.713 | S. cerevisiae deletion strains, locus YGR092W, strain DBF2, stronger effect = lower value 0.619 | S. cerevisiae deletion strains, locus YHR079C, strain IRE1, stronger effect = lower value 0.668 | S. cerevisiae deletion strains, locus YHR205W, strain SCH9, stronger effect = lower value 0.617 | S. cerevisiae deletion strains, locus YIL147C, strain SLN1, stronger effect = lower value 0.973 | S. cerevisiae deletion strains, locus YJL095W, strain BCK1, stronger effect = lower value 0.726 | S. cerevisiae deletion strains, locus YJL128C, strain PBS2, stronger effect = lower value 0.944 | S. cerevisiae deletion strains, locus YJL157C, strain FAR1, stronger effect = lower value 0.723 | S. cerevisiae deletion strains, locus YJR016C, strain ILV3, stronger effect = lower value 0.982 | S. cerevisiae deletion strains, locus YJR066W, strain TOR1 (second series), stronger effect = lower value 0.771 | S. cerevisiae deletion strains, locus YJR066W, strain TOR1, stronger effect = lower value 0.678 | S. cerevisiae deletion strains, locus YKL048C, strain ELM1, stronger effect = lower value 0.845 | S. cerevisiae deletion strains, locus YKL067W, strain YNK1, stronger effect = lower value 0.854 | S. cerevisiae deletion strains, locus YKL101W, strain HSL1, stronger effect = lower value 0.828 | S. cerevisiae deletion strains, locus YKL193C, strain SDS22, stronger effect = lower value 0.976 | S. cerevisiae deletion strains, locus YKL203C, strain TOR2, stronger effect = lower value 0.815 | S. cerevisiae deletion strains, locus YML070W, strain DAK1, stronger effect = lower value 0.8 | S. cerevisiae deletion strains, locus YMR001C, strain CDC5, stronger effect = lower value 0.971 | S. cerevisiae deletion strains, locus YMR205C, strain PFK2 (second series), stronger effect = lower value 0.829 | S. cerevisiae deletion strains, locus YMR277W, strain FCP1, stronger effect = lower value 0.973 | S. cerevisiae deletion strains, locus YNL006W, strain LST8, stronger effect = lower value 0.984 | S. cerevisiae deletion strains, locus YNL020C, strain ARK1, stronger effect = lower value 0.716 | S. cerevisiae deletion strains, locus YNL161W, strain CBK1, stronger effect = lower value 0.978 | S. cerevisiae deletion strains, locus YNL183C, strain NPR1, stronger effect = lower value 0.807 | S. cerevisiae deletion strains, locus YNL207W, strain RIO2, stronger effect = lower value 0.971 | S. cerevisiae deletion strains, locus YNL222W, strain SSU72, stronger effect = lower value 0.98 | S. cerevisiae deletion strains, locus YNL307C, strain MCK1 (second series), stronger effect = lower value 0.681 | S. cerevisiae deletion strains, locus YOL078W, strain AVO1, stronger effect = lower value 0.966 | S. cerevisiae deletion strains, locus YOR061W, strain CKA2, stronger effect = lower value 0.758 | S. cerevisiae deletion strains, locus YOR119C, strain RIO1, stronger effect = lower value 0.776 | S. cerevisiae deletion strains, locus YOR231W, strain MKK1, stronger effect = lower value 0.794 | S. cerevisiae deletion strains, locus YOR329C, strain SCD5, stronger effect = lower value 0.978 | S. cerevisiae deletion strains, locus YPL031C, strain PHO85, stronger effect = lower value 0.743 | S. cerevisiae deletion strains, locus YPL153C, strain RAD53, stronger effect = lower value 0.798 | S. cerevisiae deletion strains, locus YPL204W, strain HRR25, stronger effect = lower value 0.699 | S. cerevisiae deletion strains, locus YPL209C, strain IPL1, stronger effect = lower value 0.975 | S. cerevisiae deletion strains, locus YPR025C, strain CCL1, stronger effect = lower value 0.977 | S. cerevisiae deletion strains, locus YPR106W, strain ISR1, stronger effect = lower value 0.981 | S. cerevisiae deletion strains, locus YPR111W, strain DBF20, stronger effect = lower value 0.962 | S. cerevisiae deletion strains, strain NNK1, stronger effect = lower value 0.967 | S. cerevisiae deletion strains, strain TSCII, stronger effect = lower value 0.974
active: S. cerevisiae deletion strains, locus YFR019W, strain FAB1, stronger effect = lower value 0.75 | [2] 0.368 | S. cerevisiae deletion strains, locus YHR082C, strain KSP1, stronger effect = lower value 0.6 | S. cerevisiae deletion strains, locus YLR113W, strain HOG1, stronger effect = lower value 0.81 | S. cerevisiae deletion strains, locus YLR133W, strain CKI1, stronger effect = lower value 0.73 | S. cerevisiae deletion strains, locus YLR403W, strain SFP1, stronger effect = lower value 0.619 | S. cerevisiae deletion strains, locus YOL136C, strain PFK27, stronger effect = lower value 0.674 | S. cerevisiae deletion strains, locus YPL256C, strain CLN2, stronger effect = lower value 0.73

CC(=O)/C(=C\Nc1ncccn1)S(=O)(=O)c1ccc(Cl)cc1
inactive: [3] 1.01 | [4] 1 | S. cerevisiae deletion strains, locus YCL061C, strain MRC1, stronger effect = lower value 1 | [1] 1.01 | [5] 0.977 | [6] 1 | [7] 1 | S. cerevisiae deletion strains, locus YGR229C, strain SMI1, stronger effect = lower value 1 | [2] 0.822 | [8] 0.98 | S. cerevisiae deletion strains, locus YJL187C, strain SWE1, stronger effect = lower value 1 | [9] 1.05 | [10] 0.941 | [11] 0.927 | [12] 0.993 | [13] 0.918 | [14] 0.89 | [15] 0.97 | [16] 0.998 | [17] 0.987 | S. cerevisiae deletion strains, locus YNL128W, strain TEP1, stronger effect = lower value 1.01 | [18] 1.01 | [19] 0.954 | [20] 0.946 | [21] 0.975 | [22] 0.925 | [23] 0.98 | [24] 0.9 | [25] 1

CC(=O)OCc1ccc(/C=C(\C#N)S(=O)(=O)c2ccc(Cl)cc2)o1
inactive: [3] 1.01 | [4] 1.01 | [1] 1.01 | [5] 1.06 | [6] 1 | [7] 1.01 | [2] 0.923 | [8] 0.983 | [9] 1.04 | [10] 0.956 | S. cerevisiae deletion strains, locus YKL190W, strain CNB1, stronger effect = lower value 1.02 | [11] 0.992 | [12] 0.996 | [13] 0.923 | [14] 1.01 | [15] 0.993 | [16] 0.993 | [17] 1.06 | S. cerevisiae deletion strains, locus YMR307W, strain GAS1, stronger effect = lower value 0.869 | [18] 1.03 | [19] 1.01 | [20] 0.985 | [21] 0.985 | [22] 1.13 | [23] 0.98 | [24] 0.966 | [25] 1.02
